Measured values from PubChem BioAssay (Tox21).
Results filed as inconclusive are left out. Activity calls are given as the source filed them. Unless noted, calls follow the shape of the dose curve; as a rule, active = well fitted curve in the direction sought with a large enough effect in the repeat runs; inconclusive = weak or mixed curves; inactive = no such curve, though single readings can be large; an effect the other way counts as inactive or inconclusive.

Assays:
[1] = qHTS assay to identify small molecule HDAC inhibitors (AID 1259364); also: top concentration of the series differs between compounds; nearly all actives have a fitted effect of over 45% in size
Outline: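 Luminescence from a cell-permeant luminogenic class I/II HDAC substrate reports endogenous deacetylase activity in intact HCT-116 cells treated with compounds for 2 h.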

[2] = qHTS assay to identify small molecule HDAC inhibitors - cell viability counter screen (AID 1259365); also: series mostly up to about 92 µM; nearly all actives have a fitted effect of over 50% in size
Outline: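 HCT-116 (wild type), 1,500 cells/well, overnight 37C/5% CO2; compound in DMSO 2hr; CellTiter-Glo 30min RT; luminescence read.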

[3] = qHTS assay to identify small molecule agonists of the sonic hedgehog signaling (Shh) pathway - cell viability counter screen (AID 1259366); also: nearly all actives have a fitted effect of over 50% in size
Outline: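 CellTiter-Fluor fluorescence read-out, 1 hr at 37C, added after 23hr compound exposure. Cells: 3T3 Gli1-Luc, an NIH/3T3 clone with stably integrated Gli1-Luc reporter, plated 4hr before compound.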

[4] = qHTS assay to identify small molecule antagonists of the sonic hedgehog signaling (Shh) pathway - cell viability counter screen (AID 1259367); also: nearly all actives have a fitted effect of over 55% in size
Outline: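 NIH/3T3-derived Gli1-Luc reporter cells (2,000 per well) rested 4 hr at 37 C, then received DMSO compounds plus conditioned medium. After 23 hr of treatment, CellTiter-Fluor was added for 1 hr at 37C and fluorescence read.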

[5] = qHTS assay to identify small molecule agonists of the sonic hedgehog signaling (Shh) pathway (AID 1259368; calls by dose curve;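 also: NIH/3T3-derived 3T3Gli1-Luc cells carrying a stable Gli1-driven firefly luciferase reporter; series mostly up to about 92 µM; nearly all actives have a fitted effect of over 15% in size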)
Outline: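 3T3Gli1-Luc (NIH/3T3 clone, stable Gli1-Luc); 4 hr pre-incubation, then cpd in DMSO 24 hr, 37 C/5% CO2; luciferase reagent 30 min RT; luminescence.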

[6] = biological target: Estrogen receptor beta (Homo sapiens) (UniProt Q92731); experiment: qHTS assay to identify small molecule agonists of the estrogen receptor beta (ER-beta) signaling pathway (AID 1259377; active = well fitted activation curve with a large enough effect in the signal ratio in the repeat runs, not every such curve was filed as active; the % refers to the signal ratio)
Sequence of Estrogen receptor beta (Homo sapiens) (Q92731 whole entry, looked up): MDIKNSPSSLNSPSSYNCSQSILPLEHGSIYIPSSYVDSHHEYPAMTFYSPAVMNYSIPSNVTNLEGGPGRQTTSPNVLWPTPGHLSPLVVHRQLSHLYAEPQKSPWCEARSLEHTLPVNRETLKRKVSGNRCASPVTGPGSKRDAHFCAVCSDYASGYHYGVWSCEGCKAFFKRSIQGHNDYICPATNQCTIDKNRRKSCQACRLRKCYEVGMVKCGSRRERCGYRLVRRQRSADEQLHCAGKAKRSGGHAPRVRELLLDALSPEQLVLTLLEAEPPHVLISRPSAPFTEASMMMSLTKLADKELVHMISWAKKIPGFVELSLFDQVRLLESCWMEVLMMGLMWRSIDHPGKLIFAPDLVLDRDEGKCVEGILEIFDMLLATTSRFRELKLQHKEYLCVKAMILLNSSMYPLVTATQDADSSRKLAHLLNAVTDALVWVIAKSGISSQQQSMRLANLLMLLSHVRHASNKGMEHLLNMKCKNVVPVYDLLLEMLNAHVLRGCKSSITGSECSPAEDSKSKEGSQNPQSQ
Outline: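 Beta-lactamase reporter readout: fluorescence of LiveBLAzer B/G FRET substrate after 2 h at room temperature, following 16 h compound treatment of ER-beta-UAS-bla HEK293T cells at 37C in 2% charcoal-stripped FBS medium.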

[7] = biological target: Estrogen receptor beta (Homo sapiens) (UniProt Q92731); experiment: qHTS assay to identify small molecule antagonists of the estrogen receptor beta (ER-beta) signaling pathway (AID 1259378; active = well fitted inhibition curve with a large enough effect in the signal ratio in the repeat runs, not every such curve was filed as active; the % refers to the signal ratio)
Outline: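 ER-beta-UAS-bla HEK293T (GripTite) cells in 2% charcoal-stripped FBS medium were preincubated 6 hr at 37C, dosed with compound, then stimulated with 1 nM E2 (final) for 16 hr; beta-lactamase reporter read by B/G FRET fluorescence after 2 hr substrate loading.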

[8] = qHTS assay to identify small molecule agonists of the androgen receptor (AR) signaling pathway in the presence of an antagonist - cell viability counter screen (AID 1259379);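 also: MDA-kb2 human breast cancer cells carrying an MMTV luciferase reporter; series mostly up to about 92 µM; nearly all actives have a fitted effect of over 25% in size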
Outline: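 Cells: MDA-kb2 (MMTV-luc, AR and GR elements), 3,000/well, 5 hr settle. Added: nilutamide 3.0uM final, then compounds (15 conc.). Incubation: 16 hr, 37C, no CO2. Read-out: CellTiter-Fluor, 1 hr, fluorescence.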

[9] = qHTS assay to identify small molecule agonists of the estrogen receptor beta (ER-beta) signaling pathway - cell viability counter screen (AID 1259380); also: nearly all actives have a fitted effect of over 30% in size
Outline: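 HEK293T ER-beta-UAS-bla; 2% CS-FBS; 6 hr pre-plate, 16 hr cpd at 37C/5% CO2; LiveBLAzer read first, then CellTiter-Glo 30 min RT, luminescence.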

[10] = qHTS assay to identify small molecule antagonists of the estrogen receptor beta (ER-beta) signaling pathway - cell viability counter screen (AID 1259382); also: series mostly up to about 92 µM; nearly all actives have a fitted effect of over 55% in size
Outline: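 Cells: ER-beta-UAS-bla HEK293T, 2,000/well, 2% CS-FBS, 6 hr settle. Cpd + E2 (1nM final), 16 hr, 37C/5% CO2. Bla FRET substrate 2 hr RT, then CellTiter-Glo 30 min RT, luminescence.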

[11] = biological target: Thyrotropin receptor (Homo sapiens) (UniProt P16473); experiment: qHTS assay to identify small molecule antagonists of the thyroid stimulating hormone receptor (TSHR) signaling pathway (AID 1259385; calls by dose curve; also: nearly all actives have a fitted effect of over 20% in size)
Sequence of Thyrotropin receptor (Homo sapiens) (P16473 whole entry, looked up): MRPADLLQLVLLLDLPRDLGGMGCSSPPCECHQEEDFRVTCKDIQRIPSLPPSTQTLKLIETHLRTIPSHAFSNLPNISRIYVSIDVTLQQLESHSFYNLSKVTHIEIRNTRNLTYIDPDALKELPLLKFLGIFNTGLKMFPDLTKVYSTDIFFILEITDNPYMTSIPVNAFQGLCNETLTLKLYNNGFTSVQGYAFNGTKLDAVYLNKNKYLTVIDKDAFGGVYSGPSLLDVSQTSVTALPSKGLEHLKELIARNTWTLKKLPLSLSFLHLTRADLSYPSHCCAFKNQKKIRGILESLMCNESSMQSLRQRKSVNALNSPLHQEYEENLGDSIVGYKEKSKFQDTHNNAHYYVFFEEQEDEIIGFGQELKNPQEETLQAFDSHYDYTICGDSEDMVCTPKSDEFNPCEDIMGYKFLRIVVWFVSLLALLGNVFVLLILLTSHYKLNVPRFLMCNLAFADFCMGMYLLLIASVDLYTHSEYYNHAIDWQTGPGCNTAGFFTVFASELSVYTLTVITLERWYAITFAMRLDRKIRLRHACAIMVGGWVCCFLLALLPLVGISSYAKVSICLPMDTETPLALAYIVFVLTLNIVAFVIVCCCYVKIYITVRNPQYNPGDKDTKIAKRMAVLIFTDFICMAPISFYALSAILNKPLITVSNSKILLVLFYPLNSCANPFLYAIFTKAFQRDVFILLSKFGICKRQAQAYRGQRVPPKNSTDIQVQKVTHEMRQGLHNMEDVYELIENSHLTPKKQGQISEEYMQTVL
Outline: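 TSHR-HEK293 cells were plated and held 18 h at 37C/5% CO2, then given compound plus Ro20-1724 and stimulated with TSH at 1.5 ng/mL final. After 30 min at room temperature, cAMP was detected with cAMP-d2/anti-cAMP-cryptate (1 h) by fluorescence.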

[12] = qHTS assay to identify small molecule agonists of the estrogen receptor alpha (ER-alpha) signaling pathway in the presence of an antagonist - cell viability counter screen (AID 1259386);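 also: series mostly up to about 92 µM; cells exposed to compounds for 22 h at 37 °C before the viability read; nearly all actives have a fitted effect of over 30% in size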
Outline: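 VM7Luc4E2, stripped-serum pre-culture 5 d; 24hr plating; +ICI-182,780 10.0nM final; cpds 15 conc, 22hr, 37C/5% CO2; CellTiter-Fluor added at 21hr, fluorescence 1hr later.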

[13] = biological target: Progesterone receptor (Homo sapiens) (UniProt P06401); experiment: qHTS assay to identify small molecule agonists of the progesterone receptor (PR) signaling pathway (AID 1346784; calls by dose curve; also: nearly all actives have a fitted effect of over 30% in size)
Sequence of Progesterone receptor (Homo sapiens) (P06401 whole entry, looked up): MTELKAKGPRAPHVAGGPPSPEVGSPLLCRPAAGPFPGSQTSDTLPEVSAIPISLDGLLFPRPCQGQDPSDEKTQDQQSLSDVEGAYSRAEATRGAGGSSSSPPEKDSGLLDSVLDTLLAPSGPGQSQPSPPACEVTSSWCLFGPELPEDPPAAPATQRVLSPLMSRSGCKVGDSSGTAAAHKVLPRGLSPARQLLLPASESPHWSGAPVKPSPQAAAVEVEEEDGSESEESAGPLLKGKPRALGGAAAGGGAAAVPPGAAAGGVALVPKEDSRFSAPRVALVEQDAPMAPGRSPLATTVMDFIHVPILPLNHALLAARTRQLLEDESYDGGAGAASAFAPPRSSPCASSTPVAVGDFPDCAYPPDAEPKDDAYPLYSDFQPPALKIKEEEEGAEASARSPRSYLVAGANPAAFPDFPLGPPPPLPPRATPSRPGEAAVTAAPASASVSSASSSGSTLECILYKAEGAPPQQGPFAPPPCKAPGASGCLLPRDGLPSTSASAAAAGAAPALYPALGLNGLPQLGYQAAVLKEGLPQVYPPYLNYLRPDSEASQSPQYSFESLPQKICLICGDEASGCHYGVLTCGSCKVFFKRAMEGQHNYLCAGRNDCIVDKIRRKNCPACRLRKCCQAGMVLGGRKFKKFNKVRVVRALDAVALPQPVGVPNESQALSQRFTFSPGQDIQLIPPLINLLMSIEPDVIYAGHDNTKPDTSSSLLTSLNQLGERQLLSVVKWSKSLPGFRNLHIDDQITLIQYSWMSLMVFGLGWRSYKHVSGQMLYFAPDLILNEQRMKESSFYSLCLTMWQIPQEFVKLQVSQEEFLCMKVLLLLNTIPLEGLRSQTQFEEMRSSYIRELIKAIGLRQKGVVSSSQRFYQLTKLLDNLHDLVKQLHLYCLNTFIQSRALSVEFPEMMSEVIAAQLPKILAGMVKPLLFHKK
Outline: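 HEK 293T PR-UAS-bla reporter cells, 2% charcoal-stripped FBS; 6 hr settle at 37C/5% CO2, compound (DMSO) 16 hr, LiveBLAzer B/G FRET substrate 2 hr RT, fluorescence intensity read.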

[14] = biological target: Progesterone receptor (Homo sapiens) (UniProt P06401); experiment: qHTS assay to identify small molecule antagonists of the progesterone receptor (PR) signaling pathway (AID 1346795; active = well fitted inhibition curve with a large enough effect in the signal ratio in the repeat runs, not every such curve was filed as active; the % refers to the signal ratio)
Outline: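 Beta-lactamase reporter, HEK293T PR-UAS-bla line; 2% charcoal-stripped FBS; 6 hr pre-incubation, 37C/5% CO2. Compound + R5020 1 nM final, 16 hr. LiveBLAzer B/G FRET substrate, 2 hr RT; fluorescence intensity read.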

[15] = qHTS assay to identify small molecule agonists of the progesterone receptor (PR) signaling pathway - cell viability counter screen (AID 1346799; calls by dose curve; also: nearly all actives have a fitted effect of over 45% in size)
Outline: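 HEK293T PR-UAS-bla, 3,000 cells/well, 2% charcoal-stripped FBS; 6 h settle, compound 16 h at 37C/5% CO2; LiveBLAzer 2 h RT, then CellTiter-Glo 30 min RT, luminescence read.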

[16] = qHTS assay to identify small molecule antagonists of the sonic hedgehog signaling (Shh) pathway (AID 1259369; calls by dose curve; also: nearly all actives have a fitted effect of over 45% in size)
Outline: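 3T3Gli1-Luc, conditioned-medium-stimulated, 24hr cpd, 37C/5% CO2; Gli1-driven firefly Luc luminescence after 30min RT with luciferase reagent. Cells plated 4hr before cpd.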

[17] = biological target: Estrogen receptor (Homo sapiens) (UniProt P03372); experiment: qHTS assay to identify small molecule agonists of the estrogen receptor alpha (ER-alpha) signaling pathway in the presence of an antagonist (AID 1259383; calls by dose curve; also: top concentration of the series differs between compounds; nearly all actives have a fitted effect of over 15% in size)
Sequence of Estrogen receptor (Homo sapiens) (P03372 whole entry, looked up): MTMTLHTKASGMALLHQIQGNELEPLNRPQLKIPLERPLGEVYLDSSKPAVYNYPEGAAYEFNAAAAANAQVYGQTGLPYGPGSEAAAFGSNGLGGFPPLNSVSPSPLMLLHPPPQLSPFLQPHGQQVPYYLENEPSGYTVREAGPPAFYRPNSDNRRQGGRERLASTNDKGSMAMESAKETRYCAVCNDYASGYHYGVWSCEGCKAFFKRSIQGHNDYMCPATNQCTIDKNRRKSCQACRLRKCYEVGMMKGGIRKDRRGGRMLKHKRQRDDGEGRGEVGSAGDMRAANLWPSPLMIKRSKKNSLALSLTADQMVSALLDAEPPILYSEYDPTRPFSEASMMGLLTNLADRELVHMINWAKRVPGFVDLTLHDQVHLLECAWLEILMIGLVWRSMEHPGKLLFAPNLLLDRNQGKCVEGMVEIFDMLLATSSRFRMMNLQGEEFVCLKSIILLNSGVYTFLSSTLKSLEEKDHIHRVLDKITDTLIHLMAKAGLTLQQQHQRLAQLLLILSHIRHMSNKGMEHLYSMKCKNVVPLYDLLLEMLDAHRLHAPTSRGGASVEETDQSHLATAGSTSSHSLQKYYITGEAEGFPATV
Outline: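 VM7Luc4E2, endog. ER-alpha + 4×ERE-luc; charcoal-stripped FBS, phenol red-free, 5 d; 24hr plating; +10.0nM ICI-182,780 (final); cpds 15 conc, 22hr, 37C/5% CO2; ONE-Glo luminescence.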

[18] = qHTS assay to identify small molecule agonists or antagonists of the thyroid stimulating hormone receptor (TSHR) signaling pathway - wild type cell line counter screen (AID 1259384; calls by dose curve)
Outline: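 Wild-type HEK293 cells were plated 18 h at 37 C/5% CO2, pin-dosed with compound plus Ro20-1724 medium, held 30 min at room temperature, then given cAMP-d2 and anti-cAMP-cryptate; fluorescence was read after 1 h. Fifteen concentrations, triplicate.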

[19] = qHTS assay to identify small molecule antagonists of the progesterone receptor (PR) signaling pathway - cell viability counter screen (AID 1346798); also: series mostly up to about 92 µM; nearly all actives have a fitted effect of over 50% in size
Outline: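 Luminescence readout (CellTiter-Glo, 30 min, RT) of viability in PR-UAS-bla HEK293T cells exposed to compound and R5020 agonist for 16 hr at 37C, 5% CO2; run in the same wells as the beta-lactamase reporter read.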

[20] = biological target: Androgen receptor (Homo sapiens) (UniProt P10275); experiment: qHTS assay to identify small molecule agonists of the androgen receptor (AR) signaling pathway in the presence of an antagonist (AID 1259381; calls by dose curve; also: nearly all actives have a fitted effect of over 15% in size)
Sequence of Androgen receptor (Homo sapiens) (P10275 whole entry, looked up): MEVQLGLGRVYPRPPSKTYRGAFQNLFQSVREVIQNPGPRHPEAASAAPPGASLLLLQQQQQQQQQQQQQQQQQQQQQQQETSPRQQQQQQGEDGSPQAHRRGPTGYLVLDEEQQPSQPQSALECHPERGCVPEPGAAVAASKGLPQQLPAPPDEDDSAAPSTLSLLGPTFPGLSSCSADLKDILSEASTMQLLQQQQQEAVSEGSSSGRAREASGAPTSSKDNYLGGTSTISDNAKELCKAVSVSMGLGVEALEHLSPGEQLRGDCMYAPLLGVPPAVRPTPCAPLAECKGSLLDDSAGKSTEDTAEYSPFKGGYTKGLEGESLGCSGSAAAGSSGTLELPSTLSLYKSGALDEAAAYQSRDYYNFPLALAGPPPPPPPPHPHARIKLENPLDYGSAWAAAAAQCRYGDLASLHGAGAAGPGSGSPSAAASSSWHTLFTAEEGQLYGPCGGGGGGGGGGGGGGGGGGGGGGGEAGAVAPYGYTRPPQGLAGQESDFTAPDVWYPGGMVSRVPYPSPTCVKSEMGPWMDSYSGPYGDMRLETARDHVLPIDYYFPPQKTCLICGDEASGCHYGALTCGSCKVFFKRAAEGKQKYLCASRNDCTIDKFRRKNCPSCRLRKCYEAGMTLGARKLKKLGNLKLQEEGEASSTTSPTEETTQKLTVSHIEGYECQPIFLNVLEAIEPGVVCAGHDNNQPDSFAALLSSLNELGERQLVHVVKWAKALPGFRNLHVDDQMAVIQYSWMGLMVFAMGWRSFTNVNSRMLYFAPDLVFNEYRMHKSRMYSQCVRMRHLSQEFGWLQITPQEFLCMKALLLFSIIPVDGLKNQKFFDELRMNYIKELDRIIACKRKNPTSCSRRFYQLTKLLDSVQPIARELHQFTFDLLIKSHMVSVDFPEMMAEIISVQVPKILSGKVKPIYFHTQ
Outline: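 MDA-kb2 cells, 3,000/well, rested 5hr at 37C/0% CO2 → nilutamide 3.0uM final or buffer → compounds, 15 conc. → 16hr at 37C → ONE-Glo, 30min RT → luminescence.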
% is scaled to controls: 0 for no effect and ±100 for the full control effect.

CCCC(=O)OCCC(C)CCC=C(C)C (stereo not given)
inactive: Potency [1] | outcome [2] | outcome [3] | outcome [4] | outcome [5] | Potency [6] | Potency [7] | outcome [8] | outcome [9] | outcome [10] | outcome [11] | outcome [12] | Potency [13] | Potency [14] | outcome [15]

CO[C@@]1(NC(=O)Cc2cccs2)C(=O)N2C(C(=O)O)=C(COC(N)=O)CS[C@@H]21
inactive: Potency [1] | outcome [2] | outcome [3] | outcome [4] | outcome [5] | Potency [16] | outcome [8] | outcome [10] | Potency [17] | outcome [18] | outcome [11] | outcome [12] | Potency [13] | Potency [14] | outcome [19] | outcome [15]

N[C@@H](CSCCCO)C(=O)O
inactive: activity change, negative = inhibition [1] -2.63% [at 19 µM] | activity change, negative = cytotoxicity [2] -0.57% [at 19 µM] | viability change, negative = cytotoxic [3] -0.254% [at 19 µM] | viability change, negative = cytotoxic [4] 1.48% [at 19 µM] | activity change [5] 0.782% [at 18.9 µM] | activation [6] -2.61% [at 19 µM] | activity, negative = inhibition [7] 0.481% [at 19 µM] | activity change, negative = cytotoxicity [8] -1.46% [at 19 µM] | activity change, negative = cytotoxicity [9] 7.76% [at 19 µM] | activation [20] -0.115% [at 19 µM] | activity change, negative = cytotoxicity [10] 8.62% [at 19 µM] | cAMP activity change [18] -1.7% [at 18.9 µM] | activity change, negative = inhibition [11] -0.731% [at 19 µM] | activation [13] -0.517% [at 19 µM] | activity change, negative = inhibition [14] 8.75% [at 18.9 µM] | activity change, negative = cytotoxicity [19] -3.41% [at 18.9 µM] | activity change, negative = cytotoxicity [15] 4.73% [at 19 µM]

Cc1ccc(C(=O)O)cc1[N+](=O)[O-]
inactive: Potency [1] | outcome [2] | outcome [3] | outcome [4] | Potency [16] | Potency [6] | Potency [7] | outcome [8] | outcome [9] | outcome [20] | outcome [10] | Potency [17] | outcome [18] | outcome [12] | Potency [14]

CC(C)C1OCCN1CCOC(=O)NCCCCCCNC(=O)OCCN1CCOC1C(C)C (stereo not given)
inactive: Potency [1] | outcome [2] | outcome [3] | outcome [4] | Potency [16] | Potency [6] | Potency [7] | outcome [8] | outcome [9] | outcome [20] | outcome [10] | Potency [17] | outcome [18] | outcome [11] | outcome [12] | Potency [14] | outcome [19] | outcome [15]

CCCCCCCCCCOC(C)=O
inactive: Potency [1] | outcome [2] | outcome [3] | outcome [4] | outcome [5] | Potency [16] | outcome [8] | outcome [9] | outcome [10] | outcome [18] | outcome [11] | Potency [13] | Potency [14] | outcome [19] | outcome [15]

CCCCCCCCCCCCCBr
inactive: Potency [1] | outcome [2] | outcome [3] | outcome [4] | outcome [5] | Potency [16] | outcome [8] | outcome [9] | outcome [10] | outcome [12] | Potency [14] | outcome [19] | outcome [15]

CC(C)CCOC(=O)c1ccccc1
inactive: Potency [1] | outcome [2] | outcome [3] | outcome [4] | outcome [5] | Potency [16] | outcome [8] | outcome [9] | outcome [10] | outcome [18] | outcome [11] | outcome [12] | Potency [14] | outcome [19] | outcome [15]

CC(C)[C@H]1CC[C@H](C)C[C@@H]1O
inactive: Potency [1] | outcome [2] | outcome [3] | outcome [4] | outcome [5] | Potency [7] | outcome [8] | outcome [9] | outcome [20] | outcome [10] | outcome [18] | outcome [11] | Potency [13] | Potency [14] | outcome [19] | outcome [15]

CC(C)(C)NC[C@H](O)COc1cccc2c1CCCC2=O
inactive: Potency [1] | outcome [2] | outcome [3] | outcome [4] | outcome [5] | Potency [6] | Potency [7] | outcome [8] | outcome [9] | outcome [10] | Potency [17] | outcome [12] | Potency [13] | Potency [14] | outcome [19] | outcome [15]

O=S(=O)(O)c1ccc2c(N=Nc3ccc(S(=O)(=O)O)c4ccccc34)c(O)c(S(=O)(=O)O)cc2c1
inactive: activity change, negative = inhibition [1] 1.26% [at 8.39 µM] | activity change, negative = cytotoxicity [2] -10.4% [at 8.39 µM] | viability change, negative = cytotoxic [3] -12.8% [at 8.39 µM] | viability change, negative = cytotoxic [4] -12.4% [at 8.39 µM] | activity change [5] -2.14% [at 8.39 µM] | activity change, negative = inhibition [16] 39.1% [at 8.39 µM] | activity change, negative = cytotoxicity [8] -15.5% [at 8.39 µM] | activity change, negative = cytotoxicity [9] 3.66% [at 8.39 µM] | activity change, negative = cytotoxicity [10] -3.29% [at 8.39 µM] | cAMP activity change [18] -0.796% [at 8.39 µM] | activation [13] 2.07% [at 8.39 µM] | activity change, negative = inhibition [14] -1.68% [at 8.39 µM] | activity change, negative = cytotoxicity [19] 12.1% [at 8.39 µM] | activity change, negative = cytotoxicity [15] 18.6% [at 8.39 µM]

CCCCOC(=O)C(C)O (stereo not given)
inactive: Potency [1] | outcome [2] | outcome [3] | outcome [4] | outcome [5] | Potency [16] | outcome [8] | outcome [10] | outcome [18] | outcome [11] | outcome [12] | Potency [13] | Potency [14] | outcome [19] | outcome [15]
